Drawing on PubChem BioAssay (EPA / NIEHS), this text covers outcome and AC50 for 40 molecules.

Structures are written as SMILES. Active and inactive are the calls of the source. The calls were made as follows: active = hit-call score of the fitted dose curve at least 0.9, where 1 is the maximum; inactive = score below 0.9.

Read-out in this test: Monokine induced gamma interferon (MIG), CXCL9 (gene 4283)
In words: BSK_SAg_MIG: BioMAP Diversity Plus: SAg Assay for Monokine induced gamma interferon (MIG) Biomarker Activity (AID 2283092). To be noted: primary human HUVEC with PBMC; actives raise or lower the signal. On the procedure:
BSK_SAg is a cell-based, multiplexed-readout assay that uses umbilical vein endothelium and peripheral blood mononuclear cells, a human vascular primary cell co-culture, with measurements taken at 24 hours after chemical dosing in a 96-well plate.BSK_SAg_MIG is an assay component measured in the BSK_SAg assay. It measures MIG antibody related to regulation of gene expression using ELISA technology.Data from the assay component BSK_SAg_MIG was analyzed into 1 assay endpoint. This assay endpoint, BSK_SAg_MIG, was analyzed with bidirectional fitting relative to DMSO as the negative control and baseline of activity. Using a type of binding reporter, gain or loss-of-signal activity can be used to understand changes in the signaling as they relate to the gene CXCL9. Furthermore, this assay endpoint can be referred to as a primary readout, because this assay has produced multiple assay endpoints where this one serves a signaling function. To generalize the intended target to other relatable targets, this assay endpoint is annotated to the cytokine intended target family, where the subfamily is chemotactic factor.
The levels of cell surface (or secreted, indicated by the prefix "s") biomarker endpoints were measured by ELISA. Overt cytotoxicity to cells in confluent adherent cultures (all systems other than the BT system) was assessed by measuring total protein levels using sulforhodamine B (SRB) staining in parallel cultures at the time of biomarker measurements, indicated as SRB endpoints. For proliferation assays for adherent cell types, individual cell types are cultured at sub-confluence and relative cell numbers quantified by SRB staining at time points optimized for each system (48 h: 3C and CASM3C systems; 72 h: BT and HDF3CGF systems; 96 h: SAg system). SRB was performed by staining cells with 0.1% SRB after fixation with 10% TCA and reading wells at 560 nm.Viability and proliferation of PBMC (T cells) was quantified by Alamar Blue reduction for the SAg and BT systems. For PBMC viability (referred to as PBMC Cytotoxicity within the assay endpoint names), cells were plated (75,000/well in a 96-well plate) and then chemical samples added for 1 h before addition of activators, SEB and TSST-1 (20 ng/mL final concentration each). Cells were incubated for 90 h. Then, Alamar Blue (20 uL/well) (Invitrogen, Cat DAL1100) was added for 6 h, and the plates were read with a fluorescence microplate reader at 546/580 nm (excitation/emission). For PBMC proliferation, cells were plated and activated as above but incubated for only 16 h prior to addition of Alamar Blue. Plates were read after 6 h.
In the case of `c1ccc2c(c1)sc1ccccc12`, the outcome was inactive.

On to `Nc1ccc2ccccc2c1`, for which the result was inactive.

For `CCC1(c2ccccc2)C(=O)N=C(O)NC1=O` (stereo not given), the outcome was inactive.

With `CC(C)Nc1ccc(Nc2ccccc2)cc1`, the AC50 is 9.5 µM (active).

For the molecule `O=[N+]([O-])c1ccccc1`, the outcome was inactive.

`CC(Cl)CN(C)C` (stereo not given): the outcome was inactive.

Turning to `O=c1ssc(Cl)c1Cl`, the AC50 is 9 µM (active).

As to `Cc1c([N+](=O)[O-])cc2c(c1[N+](=O)[O-])C(C)(C)CC2(C)C`, the outcome was inactive.

With `CCCCCCCc1ccc(O)cc1`, the AC50 is 37.2 µM (active).

Turning to `N#Cc1c(-c2ccc(Cl)cc2)[nH]c(C(F)(F)F)c1Br`, the AC50 was 2.85 µM (active).

For `CC(Cl)(Cl)C(=O)O`, the outcome was inactive.

Consider `COP(N)(=S)OC`, for which the result was inactive.

`CCCCc1ccccc1`: the outcome was inactive.

Take `O=P1(N(CCCl)CCCl)NCCCO1` (stereo not given): the result was inactive.

In the case of `CCOP(=S)(S)OCC`, the result was inactive.

Consider `CCOP(=S)(NC(C)C)Oc1ccccc1C(=O)OC(C)C` (stereo not given), for which the result was inactive.

On to `Cc1ccc(O)cc1C`, for which the result was inactive.

`O=C(O)C(F)(OC(F)(F)C(F)(F)C(F)(F)F)C(F)(F)F` (stereo not given): the outcome was inactive.

`ClC(Cl)c1ccccc1`: the result was inactive.

In the case of `O=C(O)C=CC(F)(C(F)(F)F)C(F)(F)F`, the result was inactive.

Consider `c1cc2c3c(cccc3c1)CC2`, for which the result was inactive.

For `Nc1ccc(Cl)cc1`, the outcome was inactive.

On to `O=C(O)C1C(C(=O)O)C2(Cl)C(Cl)=C(Cl)C1(Cl)C2(Cl)Cl` (stereo not given), for which the result was inactive.

For the molecule `CCOP(=S)(OCC)SCn1nnc2ccccc2c1=O`, the outcome was inactive.

Consider `O=S1(=O)OCC2C(CO1)C1(Cl)C(Cl)=C(Cl)C2(Cl)C1(Cl)Cl` (stereo not given), for which the outcome was inactive.

In the case of `CCOP(=S)(Oc1ccc([N+](=O)[O-])cc1)c1ccccc1` (stereo not given), the outcome was inactive.

In the case of `CC(C)(C)OOC(C)(C)C`, the result was inactive.

`Cc1ccc([N+](=O)[O-])cc1C`: the outcome was inactive.

Turning to `CCOP(=S)(OCC)SCSc1ccc(Cl)cc1`, the result was inactive.

On to `CCCN(CCC)c1c([N+](=O)[O-])cc(C(C)C)cc1[N+](=O)[O-]`, for which the outcome was inactive.

With `COP(=O)(O)OC`, the result was inactive.

As to `ClC(Cl)=C(c1ccc(Cl)cc1)c1ccccc1Cl`, the AC50 is 20 µM (active).

As for `CCCCC(CC)COP(=O)(Oc1ccccc1)Oc1ccccc1` (stereo not given), the outcome was inactive.

Consider `COC(=O)C(F)(F)C(F)(F)OC(F)(C(F)(F)F)C(F)(F)OC(F)=C(F)F` (stereo not given), for which the result was inactive.

On to `CC(O)C(F)(F)C(F)(F)F` (stereo not given), for which the outcome was inactive.

In the case of `O=C(O)C(F)(F)OC(F)(F)C(F)(F)OC(F)(F)F`, the result was inactive.

As for `CCOS(=O)(=O)OCC`, the outcome was inactive.

On to `C=CC(=O)OCC(CC)(COC(=O)C=C)COC(=O)C=C`, for which the AC50 is 3.36 µM (active).

For the molecule `ClC1=C(Cl)C2(Cl)C3C(Cl)C(Cl)CC3C1(Cl)C2(Cl)Cl` (stereo not given), the AC50 is 34.4 µM (active).

For `Cc1ccc2c(c1N)C(=O)c1ccccc1C2=O`, the outcome was inactive.
